The supplement of paper PMC6555819

System: PXR homodimer (NR concentration 270 nM)
Experiment: PBM binding z-score (relative to random genomic background probes); higher = stronger binding; sequences stand for … in GC…GCGATTGACAGCGTAGAATGAAGG
Summary of the method: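 The probes on custom Agilent 4×180K protein-binding microarrays were double-stranded, with 34-nt variable regions bearing direct-repeat seeds, single-nucleotide variants, half-site ablations and random human genomic background sequences. Incubation lasted 1 h with ligand-free nuclear receptor dimers in PBS pH 7.4, 2% milk, 0.02% Triton X-100, 1 mM DTT, 0.2 mg/mL BSA and 0.4 mg/ml salmon testes DNA. Antibodies against each partner (one per run) detected bound dimers, and fluorescence scans were regression-normalized. Binding z-scores take the random background probes as reference.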

Sequence	PBM binding z-score
CTATGTAGGTTAAGGGGGTTATTCAGTTTGAAAG	5.03
TCGAGTAGGTTACGGAGGCATTCAGGGATGAAGA	-0.388
CTATGTAGGTTAAGCGGGTCATTCAGTTTGAAAG	8.04
CGATGTAGGTTAAGGGGGTCATTCAGTTTGAAAG	13.5
CTATGTAGGTTAAGGGGGCCATTCAGTTTGAAAG	3.67
CTATGCAGGTTAAGGGGGTCATTCAGTTTGAAAG	12.4
TCGAGTAGGTTACTGGGGCATTCAGGGATGAAGA	-0.522
CCGACTAGGTTACGAGGGGGCATTCAGTGCGAAT	5.23
CCGAGTAGGTTACGAGGGGGCATTCGGTGCGAAT	4.05
TCGAGTAGGTTACGGGGGCATTCAGGGATGAAGA	1.53
TCGAGTAGGTTACGGGGGCATTAAGGGATGAAGA	1.24
CAATGTAGGTTAAGGGGGTCATTCAGTTTGAAAG	13.1
CTATGTAGGTTAATGGGGTCATTCAGTTTGAAAG	13.3
CCGAGTAGGTTACGAGGCGGCATTCAGTGCGAAT	-0.255
CCGAGTAGGTTACGAGGGCGCATTCAGTGCGAAT	-0.379
CTATGTAGGTGAAGGGGGTCATTCAGTTTGAAAG	9.91
TCTAGTAGGTTACGGGGGCATTCAGGGATGAAGA	2.71
CCGAGTAAGTTACGAGGGGGCATTCAGTGCGAAT	4.68
CTATGTAGGGTAAGGGGGTCATTCAGTTTGAAAG	11.1
CTATGTAGGTTAAAGGGGTCATTCAGTTTGAAAG	13
CTCTGTAGGTTAAGGGGGTCATTCAGTTTGAAAG	12
TCGAGTAGGTTACGGGGGCATTGAGGGATGAAGA	1.71
